MITF inh – blocks human microphthalmia-associated transcription factor. O75030. AlphaScreen MITF homodimerization, bead proximity signal. inhibition, % at 2.6 µM. hit rate 0.91% among 650,000; in the data active = inhibition above about 50%;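 also: 0% = vehicle wells with protein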
Target sequence (O75030 whole entry, looked up): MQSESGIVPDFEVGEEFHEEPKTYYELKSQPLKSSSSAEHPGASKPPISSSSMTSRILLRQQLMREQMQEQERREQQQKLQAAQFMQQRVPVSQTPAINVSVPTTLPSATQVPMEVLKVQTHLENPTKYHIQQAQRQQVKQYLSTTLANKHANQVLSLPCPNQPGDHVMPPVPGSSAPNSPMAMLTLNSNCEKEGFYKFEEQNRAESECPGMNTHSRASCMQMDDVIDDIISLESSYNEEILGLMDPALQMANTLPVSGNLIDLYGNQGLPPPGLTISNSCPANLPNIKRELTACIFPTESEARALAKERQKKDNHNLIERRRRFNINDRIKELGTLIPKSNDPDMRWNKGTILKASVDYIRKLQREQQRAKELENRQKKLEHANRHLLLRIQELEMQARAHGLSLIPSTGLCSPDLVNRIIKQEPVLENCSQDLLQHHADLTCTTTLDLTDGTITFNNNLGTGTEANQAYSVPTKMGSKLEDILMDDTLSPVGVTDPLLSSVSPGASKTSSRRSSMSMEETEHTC
FBW7 activator – activators of human E3 ligase FBW7; hit rate 0.13% among 650,000; normalized activity (activation), % at 26.1 µM; AlphaScreen FBW7–phospho-cyclin E peptide binding, activator screen; in the data active = normalized activity above about 1.9%;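 also: purified mutant Fbw7 with reduced substrate affinity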
GPR151 activ – human GPR151 activation; PathHunter beta-arrestin GPR151 cells, luminescence; activation, % at 11.2 µM; Q8TDV0; hit rate 1% among 650,000; in the data active = activation above about 4.9%;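 also: 0% = median of compound wells and 100% = cells with positive control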
TEAD-YAP block – TEAD-YAP interaction inhibition; AID 1259422; HEK-TIYL cells, TEAD-Gal4/YAP UAS-luciferase luminescence; hit rate 1.4% among 640,000; inhibition, % at 9.12 µM; in the data active = inhibition above about 32%;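 also: 0% = median of test compound wells and 100% = reference inhibitor wells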
GPR151 confirm – confirmation of human GPR151 activators; shares compounds with GPR151 activ; GPR151 PathHunter beta-arrestin cells, luminescence, 90 min; % of EA-reagent control over plate median; activation, % at 11.2 µM; 6,700 tested, under 10 active; AID 1508609;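 active = mean percent activation across replicates above the confirmation screen cutoff of 4.91%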
GPR119 ag – GPR119 activation, counter-screen for GPR151 activators; shares compounds with GPR151 activ; GPR119 PathHunter beta-arrestin cells, luminescence, 90 min; 0 = compound-well median, 100 = enzyme-acceptor control; activation, % at 11.2 µM; hit rate 0.3% among 6,700; AID 1508611;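 active = mean percent activation in the counterscreen above 29.09%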;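 also: counterscreen on off-target GPR119 to flag nonselective hits from the GPR151 activator screen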
* = called active by the depositor; x = no result shown. An excerpt weighted towards active compounds, which were near 3.5% of everything screened.

SMILES	MITF inh	FBW7 activator	GPR151 activ	TEAD-YAP block	GPR151 confirm	GPR119 ag
O=c1c2c(-c3ccccc3)csc2ncn1Cc1ccccc1	1	0	-1	10	x	x
Cc1cccc(NC(=O)Nc2cnn(-c3cccc(C(=O)NOCc4ccccc4)c3)c2)c1	14	0	4.9*	-4	0	-7
NC(=O)C1CCCc2c1[nH]c1c(C(=O)O)cccc21 (stereo not drawn)	-8	0	6.1*	1	-1	-1
COc1ccc(-c2ncccc2O)cc1	11	2	5.2*	-44	0	-2
Cc1cc(C)n(C(=O)/C=C/c2ccccc2)n1	-1	0	1	1	x	x
Clc1ccc(OCCOCCn2ccnc2)cc1Cl	43	0	0	-8	x	x
O=C(c1nccs1)C1CCN(C(=O)c2ccc(Br)s2)CC1	9	0	0	2	x	x
CCOc1ccc(NC(=O)CNC(=O)c2ccccc2)cc1	7	0	-1	-25	x	x
CCOC(=O)c1sc(NC(=O)c2cc(Cl)ccc2[N+](=O)[O-])nc1-c1ccccc1	5	0	0	21	x	x
Cc1ccccc1C(=O)Nc1ccc(-c2ccc([N+](=O)[O-])cc2)cc1	-3	0	2	-24	x	x
O=S(=O)(Cc1ccccc1)N1CCN(CC2CC3C=CC2C3)CC1 (stereo not drawn)	37	0	1	1	x	x
Cc1ccc(NC(=O)C2CCN(S(=O)(=O)c3ccc(Cl)s3)CC2)cc1	-17	0	5.9*	2	-1	-15
Cc1ccc(Cl)c2c1NC(=O)C21SCCS1	3	0	8.6*	-8	-1	2
O=C(NCCc1nc(-c2ccncc2)n[nH]1)C1(c2ccccc2)CCCC1	4	0	5.9*	5	0	6
O=S(=O)(c1cccc2ccccc12)N1CCN(c2ncccn2)CC1	13	0	-1	7	x	x
CC(CCc1ccccc1)NC(=O)c1cnccn1 (stereo not drawn)	-2	0	-1	-43	x	x
COCCn1nnnc1CN(CCc1ccccc1)Cc1cc2ccc(OC)cc2[nH]c1=O	14	0	-1	0	x	x
CCOC(=O)C1=C(c2ccccc2)N=c2s/c(=C\c3cccc(O)c3)c(=O)n2C1c1cc(C(C)C)c(OC)cc1C (stereo not drawn)	-4	1	-1	4	x	x
COc1ccc(NC(=O)c2ccoc2C)c(OC)c1	17	0	6.1*	-12	0	-12
O=[N+]([O-])c1ccc(Nc2nc(-c3ccccc3)cs2)cc1	23	1	6.1*	-36	1	15
CCN(CC)C(=O)C1CCCN(Cc2ccc(C)cc2)C1 (stereo not drawn)	34	0	2	13	x	x
COC(=O)C1=C(C)N(C)C(=O)NC1c1ccsc1 (stereo not drawn)	14	0	-1	1	x	x
COc1cc(NC(=O)c2ccnc(-c3ccc(C(=O)N4CCN(C)CC4)cc3)c2)cc(OC)c1OC	-6	0	5	-4	x	x
CCOC(=O)CCN(Cc1ccccc1F)S(=O)(=O)c1ccc(C)cc1	0	0	4.9*	-1	-2	-18
CC(O)c1nc2ccccc2n1CCOc1ccccc1F (stereo not drawn)	-3	0	5.1*	-6	1	3
SMILES	MITF inh	FBW7 activator	GPR151 activ	TEAD-YAP block	GPR151 confirm	GPR119 ag
O=C(N/N=C/c1cccs1)C1CC(=O)N(c2ccc(Cl)cc2)C1 (stereo not drawn)	-17	0	12*	1	0	13
O=C(Nc1ccc2c(c1)Cc1ccccc1-2)c1cc(Cl)ccc1Cl	-8	0	0	8	x	x
NC(=O)CCNS(=O)(=O)c1ccc2ccccc2c1	3	0	3	0	x	x
COc1ccc(CNC2C3CC4CC(C3)CC2C4)c(OC)c1 (stereo not drawn)	5	0	5.6*	5	0	-6
COc1ccc(CNc2ccnc3c(-c4ccc(OC)cc4)cnn23)cc1	-1	0	2	12	x	x
COc1cc(/C=N/Nc2ccc3nnc(C)n3n2)ccc1O	24	0	8.9*	1	0	11
O=C(Nc1ccccn1)c1ccccc1Cl	-2	0	6.0*	-21	-1	-17
CC(=O)c1ccc(N2CCN(C(=O)c3ccc4c(c3)OCO4)CC2)cc1	-11	0	0	-8	x	x
C=CCn1c(SCC(=O)Nc2sc3c(c2C(=O)OCC)CCCCC3)nc2sc(-c3ccccc3)cc2c1=O	-4	0	6.3*	-3	1	18
CCN(CCCNC(=O)c1cc(-c2ccccn2)nc2ccccc12)c1cccc(C)c1	-2	0	8.0*	-2	0	3
COc1ccc2c(c1)-c1c(ssc1=S)C(C)(C)N2C(=O)Cc1ccccc1	16	-1	6.3*	-16	1	10
CCN(c1ccccc1C)S(=O)(=O)c1nnc(NC(=O)c2ccc(F)cc2)s1	6	0	10*	7	0	-6
Cc1c(C(=O)N2CCCC2)sc2ncn(Cc3ccccc3F)c(=O)c12	2	0	5.3*	7	1	16
Cc1cccc(-n2c(O)c(/C=N/n3cnnc3)c(=O)[nH]c2=O)c1	-2	0	5.3*	-1	0	-3
COc1ccc(C(=O)Nc2cccc(C(=O)N3CCCC3)c2)cc1	10	0	39*	-2	2	7
O=C(Nc1ccc(C(F)(F)F)c(C(F)(F)F)c1)c1cc(Cl)ccc1O	x	x	0	x	x	x
COc1ccc(CCNc2nc(-c3csc4ccccc34)ncc2C)cc1	10	0	0	2	x	x
C=CCNc1oc(-c2ccccc2)nc1C#N	-27	0	0	-44	x	x
O=C(NNc1ccccn1)Nc1ccc(Cl)cc1	-3	0	6.5*	-8	0	0
CC(=O)C(C)n1c(N2CCCCCC2)nc2c1c(=O)n(C)c(=O)n2C (stereo not drawn)	-7	0	-1	-6	x	x
CCN(CCn1cccn1)c1nc2nonc2nc1NCc1ccccc1	8	0	6.5*	-4	0	2
CCNC(=O)C1=C2c3ccccc3CC(C)(C)N2C(=O)C1=O	-3	0	6.1*	0	0	10
CCNS(=O)(=O)c1cc(OC)ccc1OC	-3	0	1	0	x	x
COc1cccc(NC(=O)CSc2nnc(-c3cccnc3)n2-c2ccccc2C)c1	11	0	0	-2	x	x
COc1cc(/C=C2/C(=N)N3C(SC)=NSC3=NC2=O)cc(OC)c1OC(C)=O	0	0	1	-39	x	x
O=C(O)c1ccc(Cn2cnc3scc(-c4ccccc4)c3c2=O)cc1	0	0	5.2*	-1	0	7
O=C(Nc1ccc(Br)cc1F)c1cnccn1	4	0	1	-8	x	x
CCOC(=O)C1CCN(S(=O)(=O)c2cc3[nH]c(=O)c(=O)[nH]c3cc2C)CC1	-8	0	5.2*	-1	0	-2

Bioassay records deposited in PubChem BioAssay by The Scripps Research Institute Molecular Screening Center.
